Screens as filed in PubChem.
Sampled rows, rich in hits. Any-hit rate of the full collection: about 19%.
DT40 TDP1 CPT: growth inhibition of DT40 Tdp1-/-;hTDP1 cells with camptothecin (screen for TDP1 inhibitors); Potency, µM (top dose mostly 46.2 µM), actives largely listed as inhibitors; 420,000 tested, 12% active; chicken DT40 Tdp1-/-;hTDP1 cells + 20 nM CPT, ATP luminescence, 48 h; also: nearly all actives have a fitted effect of over 55% in size
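Chicken DT40 Tdp1-/- cells complemented with human TDP1, 400 cells/well, exposed to compounds plus 20 nM camptothecin for at least 48 h at 37 C; viability read as ATP content by CellTiter-Glo luminescence.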
DT40 TDP1 no CPT: qHTS for Inhibitors of human tyrosyl-DNA phosphodiesterase 1 (TDP1): qHTS in cells in absence of CPT; DT40 Tdp1-/- hTDP1 cells, no CPT, ATP luminescence, 48 h; Potency, µM (highest dose often 46.2 µM), hits mostly inhibitors; 420,000 tested, 15% active; AID 686978, 2013; also: nearly all actives have a fitted effect of over 55% in size
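DT40 Tdp1-/-;hTDP1 cells, no CPT (DMSO vehicle only), 400 cells/well; compounds pin-transferred; ≥48 hr, 37 °C; CellTiter-Glo 30 min RT dark, luminescence read.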
HT1080NT lethal: kills 2HG-producing HT-1080-NT fibrosarcoma cells; HT-1080-NT fibrosarcoma viability, CellTiter-Glo ATP luminescence, 48 h; Potency, µM (titrated, usually from 46.1 µM), most hits filed as cytotoxic; 360,000 tested, 1.6% active;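 also: NT is the 2HG producing partner of a matched IDH1 knockdown line; nearly all actives have a fitted effect of over 55% in size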
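A 48-hour cytotoxicity screen used HT-1080-NT cells plated 2 hours before compound delivery. ATP-based CellTiter-Glo luminescence measured viability, normalized to DMSO and no-cell controls.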
KB-V1 cytotox: KB-V1 MDR subline cytotoxicity; Potency, µM (doses to about 46.1 µM), usual class: cytotoxic; 400,000 tested, 3.4% active; KB-V1 MDR cells viability, CellTiter-Glo, 72 h; also: nearly all actives have a fitted effect of over 60% in size
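KB-V1 cells (P-gp-expressing MDR subline of KB-3-1) in phenol-red-free DMEM with 10% FBS were exposed to library compounds over a concentration series for 72 h at 37 degrees C. Viability read by CellTiter-Glo luminescence; concentration-effect curves fitted after normalization.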
HT1080 IDH1KD tx: toxicity to HT-1080 IDH1 knockdown cells (counter line) | HT-1080 IDH1 knockdown viability, ATP luminescence, 48 h | Potency, µM (titrated, usually from 46.1 µM), actives largely listed as cytotoxic | 360,000 tested, 2% active | AID 686971
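Using the IDH1-knockdown HT-1080 line run in the same batch and compound series as the NT line, viability after 48 h at 37 °C was determined by CellTiter-Glo luminescence and expressed as % activity.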
KB-3-1 cytotox: KB-3-1 parental cell cytotoxicity. AID 1347075. 400,000 tested, 1.4% active. KB-3-1 viability, CellTiter-Glo ATP luminescence, 72 h. Potency, µM (top dose mostly 46.1 µM), usual class: cytotoxic; also: nearly all actives have a fitted effect of over 60% in size
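Here the drug-naive KB-3-1 line serves as comparator for MDR sub-line selectivity; cells received compound titrations, 72 h at 37 °C, then CellTiter-Glo readout.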
Of the large screens only hits and unclear results are named; the others gave an inactive call. Calls follow the shape of the dose curve; as a rule, active = well fitted curve in the direction sought with a large enough effect; inconclusive = small, poorly fitted or top-dose-only effect, or another doubt; inactive = no such curve, though single readings can be large; an effect the other way counts as inactive or inconclusive.

CCCCc1ccc(NC(=O)c2cc3c(=O)n4ccccc4nc3s2)cc1	none (no result: HT1080NT lethal, HT1080 IDH1KD tx)
COc1ccc(C(=O)NCCn2cc(SCC(N)=O)c3ccccc32)cc1	none
COc1ccc(C(C)NC(=O)CN(c2cc(OC)ccc2OC)S(=O)(=O)c2ccccc2)cc1 (configuration not stated)	DT40 TDP1 CPT 20.6µM, DT40 TDP1 no CPT inconclusive (no result: HT1080NT lethal, HT1080 IDH1KD tx)
CC(C)CC(=O)Nc1ccc(C(=O)CN2C(=O)NC3(CCOc4ccccc43)C2=O)cc1 (configuration not stated)	DT40 TDP1 CPT 18µM
c1ccc2c(C[C@@H]3CNCCN3CCC34CC5CC(CC(C5)C3)C4)cccc2c1	DT40 TDP1 CPT 18µM, DT40 TDP1 no CPT inconclusive
CC(CCc1ccc(O)cc1)NC(c1ccccc1)c1ccc(Cl)cc1 (configuration not stated)	DT40 TDP1 CPT inconclusive, DT40 TDP1 no CPT inconclusive, HT1080NT lethal 10.3µM, HT1080 IDH1KD tx 7.31µM
COc1ccc(-c2cc3nccc(-c4cc(Cl)c(C)cc4O)n3n2)cc1	none (no result: HT1080NT lethal, HT1080 IDH1KD tx)
Cc1ccc(C(=O)Nc2cccc(S(=O)(=O)N3CCCCC3)c2)cc1S(=O)(=O)N1CCOCC1	DT40 TDP1 CPT inconclusive, DT40 TDP1 no CPT inconclusive
COCCCn1c(=O)c2sccc2n2c(CCCC(=O)Nc3ccc(F)c(F)c3)nnc12	DT40 TDP1 CPT inconclusive, DT40 TDP1 no CPT inconclusive (no result: HT1080NT lethal, HT1080 IDH1KD tx)
ClC(/C=N/n1cnnc1)=C/c1ccccc1	DT40 TDP1 CPT 15µM, DT40 TDP1 no CPT 1.8µM, KB-3-1 cytotox inconclusive
CCCCC(=O)N/C(N)=N/c1nc2ccccc2o1	DT40 TDP1 CPT inconclusive, DT40 TDP1 no CPT inconclusive
O=C(O)c1cccc(N2C(=O)C=CC2=O)c1	DT40 TDP1 CPT inconclusive, DT40 TDP1 no CPT inconclusive
Nc1ncnc2c1ncn2[C@@H]1O[C@H](CO)C[C@H]1O	DT40 TDP1 CPT 8.2µM, DT40 TDP1 no CPT 7.3µM
CC(Sc1nc(N2CCOCC2)nc(N2CCOCC2)n1)C(=O)Nc1ccccc1 (configuration not stated)	DT40 TDP1 CPT inconclusive
CCOc1cc(/C=N/N=C/c2ccc(O)c(OCC)c2)ccc1O	none
O=C(COC(=O)c1cc[n+]([O-])cc1)Nc1ccc(Cl)cc1[N+](=O)[O-]	none
CCCCN(CCCC)CCNC(=O)c1cn(CC)c2ccc(S(=O)(=O)N(C)C3CCCCC3)cc2c1=O	DT40 TDP1 CPT 4.6µM, DT40 TDP1 no CPT 6.5µM
Brc1ccc(-c2cn3ccccc3n2)s1	DT40 TDP1 CPT 7.3µM, DT40 TDP1 no CPT 23µM
COc1cc(C(C#N)N2N=C(c3ccccc3)CC2c2ccccc2)ccc1O (configuration not stated)	DT40 TDP1 CPT inconclusive
CCCCC1=CC2=CC(=O)C(C)(OC(=O)CC)C(=O)C2=CN1Cc1ccc(OC)cc1 (configuration not stated)	DT40 TDP1 CPT 25.9µM, DT40 TDP1 no CPT 13µM
CCn1cc(C(=O)NCCc2ccc(C)cc2)c(=O)c2cc(S(=O)(=O)N3CCc4ccccc4C3)ccc21	DT40 TDP1 CPT inconclusive, DT40 TDP1 no CPT inconclusive (no result: HT1080NT lethal, HT1080 IDH1KD tx)
COC(=O)[C@]1(Sc2ccc(C)cc2)CC(=O)N[C@@H]1c1ccccc1	DT40 TDP1 no CPT inconclusive
c1ccc(Oc2ccc(-c3ccnc4nc(N5CCOCC5)nn34)cc2)cc1	DT40 TDP1 CPT 15µM, DT40 TDP1 no CPT 16µM, KB-V1 cytotox inconclusive, HT1080 IDH1KD tx inconclusive
CCOc1ccc(C2(C)NC(=O)N(CCN(C)C)C2=O)cc1 (configuration not stated)	KB-V1 cytotox inconclusive
Cc1ccc(C(=O)N/N=C(/CC(=O)c2cccs2)C(F)(F)F)cc1	DT40 TDP1 CPT 7.3µM, DT40 TDP1 no CPT 9.2µM, HT1080NT lethal 26µM, KB-V1 cytotox inconclusive, HT1080 IDH1KD tx inconclusive, KB-3-1 cytotox inconclusive
N=c1sc2ccccc2n1-c1ccccc1	DT40 TDP1 CPT inconclusive, DT40 TDP1 no CPT 26µM, KB-V1 cytotox inconclusive, HT1080 IDH1KD tx inconclusive, KB-3-1 cytotox inconclusive
NC(Cc1ccccc1)c1csc(Nc2nncc3ccccc23)n1 (configuration not stated)	DT40 TDP1 CPT 21µM, DT40 TDP1 no CPT 23µM, HT1080NT lethal inconclusive, KB-V1 cytotox 23µM, HT1080 IDH1KD tx inconclusive, KB-3-1 cytotox inconclusive
Cc1cccc(NC(=O)CSCC(=O)Nc2ccccc2N2CCCCC2)c1	DT40 TDP1 no CPT inconclusive, KB-V1 cytotox 16µM, KB-3-1 cytotox inconclusive
COc1ccc(C(=O)NCC(c2ccc3c(c2)OCO3)N2CCN(c3ccc(F)cc3)CC2)cc1 (configuration not stated)	DT40 TDP1 CPT 3.3µM, DT40 TDP1 no CPT 1.6µM (no result: HT1080NT lethal, HT1080 IDH1KD tx)
Cc1cccn2c(=O)c3cc(C(=O)NCC4CCCO4)c(=N)n(CCc4ccccc4)c3nc12 (configuration not stated)	DT40 TDP1 CPT 16µM
CCCCCCSc1cccc(-c2nc3cc(C)ccn3c2NCc2ccccc2)c1	DT40 TDP1 CPT 13µM, DT40 TDP1 no CPT 13µM, HT1080NT lethal inconclusive, KB-V1 cytotox inconclusive, HT1080 IDH1KD tx inconclusive, KB-3-1 cytotox inconclusive
C/C(=N/NC(=O)c1ccc(Br)s1)c1ccncc1	KB-V1 cytotox inconclusive
Cc1ccc(CN(C(=O)COc2ccc(C(C)(C)C)cc2)C2CCS(=O)(=O)C2)o1 (configuration not stated)	DT40 TDP1 CPT inconclusive, DT40 TDP1 no CPT 21µM (no result: HT1080NT lethal, KB-V1 cytotox, HT1080 IDH1KD tx, KB-3-1 cytotox)
CCOC(=O)c1c(C)[nH]c(C)c1S(=O)(=O)NCC(=O)N1CCN(c2ccccc2F)CC1	DT40 TDP1 CPT inconclusive (no result: HT1080NT lethal, HT1080 IDH1KD tx)
CC(=O)Oc1cccc(N2C(=O)C3C4C=CC(C4=C(C)C)C3C2=O)c1 (configuration not stated)	DT40 TDP1 CPT inconclusive, DT40 TDP1 no CPT inconclusive
COc1ccc(C(=O)COC(=O)C(CCSC)NS(=O)(=O)c2ccc(Cl)cc2)cc1 (configuration not stated)	DT40 TDP1 CPT inconclusive, KB-V1 cytotox 23µM
COc1ccc(C(CNC(=O)c2cc(C)oc2C)N2CCOCC2)cc1 (configuration not stated)	DT40 TDP1 CPT inconclusive, DT40 TDP1 no CPT inconclusive
O=C(Nc1nnc(S(=O)(=O)N2CCc3ccccc32)s1)c1cccc(Cl)c1	DT40 TDP1 CPT 21µM, DT40 TDP1 no CPT 21µM, KB-V1 cytotox inconclusive (no result: HT1080NT lethal, HT1080 IDH1KD tx)
O=C(c1c(F)cccc1F)N(Cc1ccccn1)C1CCCC1	DT40 TDP1 CPT 18µM, DT40 TDP1 no CPT 4.6µM, KB-V1 cytotox 21µM, HT1080 IDH1KD tx inconclusive
CCc1ccc(Sc2cc(C(=O)NCCCN3CCCC(C)C3)c3ccccc3n2)cc1 (configuration not stated)	DT40 TDP1 CPT inconclusive, DT40 TDP1 no CPT inconclusive (no result: HT1080NT lethal, HT1080 IDH1KD tx)
